61 compounds from PubChem BioAssay AID449762 (Southern Research Specialized Biocontainment Screening …, 2010) can be followed below.

In all, about 330,000 compounds went through this assay and about 1,900 (0.58%) were called active. Inconclusive results (about 4%) are left out. The list is a sample of the results. Results with a measured potency or affinity are listed apart. A number with no mark means an inactive call. Cut-off read from the data, not from the text of the source: inconclusive = inhibition above about 70% without an active follow-up result; inactive = below that.

A short description of this experiment: M. tuberculosis growth inhibition, HTS (AID 449762).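 Note: bacterial growth assessed after seven days of incubation.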 The conditions noted are these: M. tuberculosis H37Rv growth inhibition, 7H9 media; at 25 µM; stronger effect = higher value.
In the case of `C/C(CC1CC2=C(CC1(C)C)C(C)(C)CCC2)=N\NC(N)=S` (stereo unspecified), the inhibition was -0.2%.

Consider `CC1=C(CC/C(C)=N/NC(N)=S)C(C)(C)CCC1`, for which the inhibition is 12%.

For `CC(C)n1ncc2c(C(=O)Nc3ccc(S(C)(=O)=O)cc3)cc(C3CC3)nc21`, the inhibition is 2.05%.

Turning to `CCn1c(=O)cc(SCC(=O)Nc2ccc(OC)c(OC)c2)c2ccccc21`, the inhibition was -7.13%.

On to `Cc1cc(C)cc(NC(=S)N2CCC(NC(=O)C3CCCCC3)CC2)c1`, for which the inhibition was -1.01%.

Turning to `CCOP(=O)(OCC)C(O)c1cc(OC)c(OC)c(OC)c1` (stereo unspecified), the inhibition is 0.28%.

For the compound `Cc1csc(CNc2ncnc3ccc(-c4cccnc4)cc23)c1`, the inhibition was 2.87%.

Take `C(=N\NC1=Nc2cccc3cccc1c23)/c1ccccc1`: the inhibition is 9.94%.

Turning to `Fc1ccc(/C=N/NC2=Nc3cccc4cccc2c34)cc1`, the inhibition was -8.86%.

For `CC(=O)c1c(C)[nH]c(C(=O)Nc2cccc(S(=O)(=O)N3CCOCC3)c2)c1C`, the inhibition was -28%.

For `O=C(O)CNC(=S)NCc1ccccc1`, the inhibition is -1.14%.

Turning to `CCOC(=O)c1[nH]c2cc(OC)c(OC)cc2c1NC(=O)CN1CCN(c2ccc(OC)cc2)C(C)C1` (stereo unspecified), the inhibition was -2.17%.

Take `COC(=O)c1[nH]c2cccc(OC)c2c1NC(=O)CN1CCN(c2cccc(OC)c2)C(C)C1` (stereo unspecified): the inhibition was 52.6%.

Consider `O=C(c1cc2ccccc2oc1=O)N1CCN(Cc2ccc3c(c2)OCO3)CC1`, for which the inhibition was -3.79%.

On to `C=C(c1ccccc1O)n1ccnc1`, for which the inhibition is 0.25%.

For the compound `Cc1cccc(C(=O)NNC(=O)c2ccccc2)c1`, the inhibition was -6.62%.

As to `O=C(COc1ccccc1)NNC(=S)NC(=O)c1ccccc1`, the inhibition is 56.3%.

As for `O=C(COc1ccccc1)NNC(=S)NC(=O)c1ccc(Cl)cc1Cl`, the inhibition is 55.5%.

With `Cc1cccc(C(=O)NNC(=O)c2cccc(C)c2)c1`, the inhibition is -16.6%.

As to `O=C(c1cc(Br)c(Br)s1)N1CCN(C/C=C/c2ccccc2)CC1`, the inhibition is -4.13%.

With `OCCOCCn1c(C2CCCN2c2nc(-c3ccc(F)cc3)cs2)nc2cc(C(F)(F)F)ccc21` (stereo unspecified), the inhibition is 2.16%.

`CCOc1ccc(-n2nnc3c(=O)n(C/C=C/c4ccccc4)cnc32)cc1`: the inhibition was -10.8%.

Regarding `CC(=O)Nc1ccc(C(=O)CN2C(=O)NC3(CCCCCC3)C2=O)c(F)c1`, the inhibition was -9.64%.

For `CC(C)c1ccc(OC(=O)c2cccc(S(=O)(=O)N3CCN(C)CC3)c2)cc1`, the inhibition is 10.8%.

As to `CC1(C)N=C(N)N=C(N)N1c1cccc(CN)c1`, the inhibition was -3.4%.

As for `Nc1ccc(Br)cc1Br`, the inhibition was -6.59%.

Take `Brc1ccc2ncc(Br)cc2c1`: the inhibition was 2.82%.

For `COC(=O)C1CCN(C(=O)/C=C/c2ccccc2)CC1`, the inhibition is -5.05%.

On to `Cc1nn(Cc2ccccc2)c(C)c1CNC(=O)[C@H](C)N=C1NS(=O)(=O)c2ccccc21`, for which the inhibition was 6.6%.

Take `Cc1cccc(-n2cc(CNCCN3CCOC3=O)c(-c3cccc(F)c3)n2)c1`: the inhibition was 1.99%.

On to `O=C1CC2(CCCCC2)Oc2ccc(F)cc21`, for which the inhibition was -0.1%.

In the case of `NC(N)=N/N=C/c1ccccc1`, the inhibition was -2.68%.

Turning to `CCN(Cc1ccccc1)c1ccc(/C=N/N2CCOCC2)cc1`, the inhibition is 11.3%.

In the case of `CCN(Cc1ccccc1)c1ccc(/C=N/NC(=S)NC(C)C)cc1`, the inhibition was 10.7%.

On to `NC(N)=N/N=C/c1ccc(Br)cc1`, for which the inhibition was 10.5%.

`COc1ccc(-c2oc3cccnc3c2C#CCO)cc1`: the inhibition was 5.48%.

Turning to `CC(=O)N/C(=C\c1ccccc1)C(=O)N1CCOCC1`, the inhibition is -6.38%.

Turning to `CN(C)CCCN1c2ccc([N+](=O)[O-])cc2CCc2cc([N+](=O)[O-])ccc21`, the inhibition was -1.94%.

Regarding `COc1cc(/C=C/c2cccc[n+]2C)ccc1OCC(=O)Nc1ccccc1C`, the inhibition was -9.56%.

For the compound `CCOc1cc(/C=C\[N+](=O)[O-])ccc1OCC(=O)N1CCOCC1`, the inhibition is 3.95%.

On to `COc1cccc(C(=O)c2c[nH]c(C(=O)NCCCN(C)C)c2)c1`, for which the inhibition is -4.05%.

With `COCCn1c(CN2CCN(C(=O)c3ccco3)CC2)nc2c1c(=O)n(C)c(=O)n2C`, the inhibition is 13%.

Turning to `CC(=O)c1ccc(OC(=O)COc2ccccc2)cc1`, the inhibition was -5.04%.

Consider `NS(=O)(=O)c1ccc(NC(=O)CSc2ncnc3ccccc23)cc1`, for which the inhibition was 0.11%.

For the compound `O=C(CSc1nnc(NC2CCCCC2)s1)Nc1ccc2c(c1)C(=O)c1ccccc1C2=O`, the inhibition was 4.12%.

In the case of `CC(Sc1nnc(NC2CC2)s1)C(=O)Nc1ccc(S(N)(=O)=O)cc1` (stereo unspecified), the inhibition is 8.95%.

Turning to `CCN1CCN(c2nc3c(c(=O)[nH]c(=O)n3C)n2CCCc2ccccc2)CC1`, the inhibition was -0.19%.

For the compound `COc1cc(C(C)=O)ccc1OCC(O)CN1CCN(S(=O)(=O)c2ccccc2)CC1` (stereo unspecified), the inhibition was -10.5%.

Turning to `CCOC(=O)c1cc(C)nc(SC)c1C#N`, the inhibition was 6.64%.

On to `C#CCSc1nc(C)cc(C(=O)OCC)c1C#N`, for which the inhibition was 1.67%.

As to `CCOC(=O)[C@@H]1[C@H]2COc3ccc(Br)cc3[C@@H]2N2C(=O)N(c3ccc(C)cc3)C(=O)[C@@]12C`, the inhibition was -3.24%.

As for `CN(Cc1cnn(C)c1)C(=O)CC1C(=O)NCCN1Cc1cccc(Oc2ccccc2)c1` (stereo unspecified), the inhibition was 3.24%.

Consider `Cc1sc2nc(C(C)C)nc(SCC(=O)NC3CC3)c2c1C`, for which the inhibition is 0.27%.

For the compound `Cc1c(C(=O)CN2CCCC(C)(C)C2)c2ccccc2n1C`, the inhibition is 5.6%.

Turning to `COc1cc(CNCCCN2CCOCC2)ccc1OCC(=O)Nc1cccc(C(F)(F)F)c1`, the inhibition is 0.14%.

Consider `CCOc1cc(CNCCCN2CCOCC2)ccc1OCC(=O)Nc1cccc2ccccc12`, for which the inhibition is 6.81%.

In the case of `Cc1ccc(S(=O)(=O)N2CCOCC2)c(C)c1NS(C)(=O)=O`, the inhibition was -0.81%.

On to `CCN(C(=O)COc1cc(OC)ccc1C(C)=O)C1CCS(=O)(=O)C1` (stereo unspecified), for which the inhibition is 0.77%.

Turning to `CCc1noc(C)c1C(=O)NNC(=O)COc1cc(C)ccc1C`, the inhibition was 0.9%.

On to `Cc1ccc(NC(=O)CCS(=O)(=O)c2cccc3nonc23)cc1`, for which the inhibition is 13.6%.

On to `CCc1cccc(NC(=O)CCS(=O)(=O)c2cccc3nonc23)c1`, for which the inhibition is 57.8%.

By inhibition is commonly meant the drop in the measured response relative to a control, in per cent.
